Laboratory results taken from PubChem BioAssay (Tox21).
The source made the active and inactive calls. Entries that show only a call come without a potency. Calls follow the shape of the dose curve; as a rule, active = well fitted inhibition curve with a large enough effect in the repeat runs (not every such curve was filed as active); inconclusive = weak or mixed curves; inactive = flat fitted curve, though single readings scatter.

The compounds below were run against Thyrotropin-releasing hormone receptor (Homo sapiens) (UniProt P34981) (assay: qHTS assay to identify small molecule antagonists of the thyrotropin-releasing hormone receptor (TRHR) signaling pathway (AID 1346877)). Details: TRHR-HEK293, TRH-induced calcium fluorescence, antagonist mode; series mostly up to 51.3 µM.
From the text: National Center for Advancing Translational Sciences [NCATS]
NIH Chemical Genomics Center [NCGC]
U.S. Environmental Protection Agency [EPA]
National Institutes of Environmental Health Sciences [NIEHS]
National Toxicology Program [NTP]
U.S. Food and Drug Administration [FDA]
Thyrotropin-releasing hormone (TRH) receptor (TRHR) is a G-protein-coupled receptor which binds the tripeptide thyrotropin releasing hormone. TRHR is found in the brain and, when bound by TRH, acts (through phospholipase C) to increase intracellular inositol trisphosphate. It plays a crucial role in the anterior pituitary where it controls the synthesis and secretion of thyroid stimulating hormone and prolactin. The TRHR-Hek293 assay is a cell-based assay, and it has the potential to screen G protein-coupled receptors. A compound/drug can either activate (agonist) or suppress (antagonist) GPCRs that can be monitored by levels of intracellular calcium. In this assay, the Tox21 10K compound library was screened to identify potential TRHR antagonists.
Tox21 Assay Protocol Summary:
The TRHR-Hek293 cells were dispensed at 1500cells/4uL/well in 1536-well black-clear bottom plates using a Multidrop dispenser. After the assay plates were incubated at a 37 C/5% CO2 incubator for 18 hours, 4 uL of Dye-Loading Solution was added to each well. The plates were incubated at 37 C for 2 hours. For agonist mode, 23 nL of compounds dissolved in DMSO, positive controls or DMSO only was transferred to the assay plate by a pin tool. The fluorescence intensity in the plates was measured using FDSS 7000EX kinetic plate reader for 3 min at 1 sec intervals. For antagonist mode, 23 nL of compounds dissolved in DMSO, positive controls or DMSO only was transferred to the assay plate by a pin tool. After 5 min incubation at room temperature, 1 uL of TRH was added on the top of the cell/compound mixtures to achieve a final agonist concentration of 1 nM. The fluorescence intensity in the plates was measured using FDSS 7000EX kinetic plate reader for 3 min at 1 sec intervals. Each test compound was measured at 15 concentrations and in triplicates.

Thyrotropin-releasing hormone receptor (Homo sapiens), sequence (P34981 whole entry, looked up): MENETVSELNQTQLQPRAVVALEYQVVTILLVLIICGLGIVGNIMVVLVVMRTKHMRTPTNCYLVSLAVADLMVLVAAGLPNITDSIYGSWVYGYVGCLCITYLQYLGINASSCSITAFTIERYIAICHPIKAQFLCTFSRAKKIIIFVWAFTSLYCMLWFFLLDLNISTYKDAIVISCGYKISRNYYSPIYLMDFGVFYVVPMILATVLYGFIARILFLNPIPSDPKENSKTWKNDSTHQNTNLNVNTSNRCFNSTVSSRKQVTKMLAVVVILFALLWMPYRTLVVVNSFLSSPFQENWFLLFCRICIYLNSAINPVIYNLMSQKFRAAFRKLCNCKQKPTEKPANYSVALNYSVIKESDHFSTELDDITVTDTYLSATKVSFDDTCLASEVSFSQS

Row | Compound | Potency
1 | Nc1ccc2cc(S(=O)(=O)O)cc(O)c2c1N=Nc1ccccc1C(F)(F)F | inactive
2 | CN(C)[C@@H]1C(=O)C(C(N)=O)=C(O)[C@@]2(O)C(=O)C3=C(O)c4c(O)ccc(Cl)c4[C@@H](O)[C@H]3C[C@@H]12 | inactive
3 | CCOC(=O)O[C@]1(C(=O)OCCl)CC[C@H]2[C@@H]3CCC4=CC(=O)C=C[C@]4(C)[C@H]3[C@@H](O)C[C@@]21C | inactive
4 | CCC1=C[C@@H]2CN(C1)Cc1c([nH]c3ccccc13)[C@@](C(=O)OC)(c1cc3c(cc1OC)N(C)[C@H]1[C@@](O)(C(=O)OC)[C@H](OC(C)=O)[C@]4(CC)C=CCN5CC[C@]31[C@@H]54)C2 | inactive
5 | Cc1cc(O)c(Cl)c(C)c1Cl | inactive
6 | CC1=NC(C)OC1C (stereo not given) | inactive
7 | CN(C)c1ccc(SC#N)cc1 | inactive
8 | COc1ccc(C(=O)/C(Br)=C\C(=O)O)cc1 | inactive
9 | CCCCCCCCCCCCCCCC(=O)OC[C@H](O)[C@H]1OC(=O)C(O)=C1O | inactive
10 | Oc1c(Cl)cc(Cl)c2cccnc12 | inactive
11 | Clc1ccc2n[nH]nc2c1 | inactive
12 | CC(=O)OCC(C)OC(C)=O (stereo not given) | inactive
13 | C[C@H]1[C@H]2CC[C@H]3[C@@H]4CC=C5C[C@@H](N(C)C)CC[C@]5(C)[C@H]4CC[C@]23CN1C | inactive
14 | O=C(NOCC1CC1)c1ccc(F)c(F)c1Nc1ccc(I)cc1Cl | inactive
15 | Cc1cccc(N(C)C(=S)Oc2ccc3c(c2)C2CCC3C2)c1 (stereo not given) | inactive
16 | C[C@@H](NCCCc1cccc(C(F)(F)F)c1)c1cccc2ccccc12 | inactive
17 | OCCN1CCN(CC/C=C2/c3ccccc3Sc3ccc(C(F)(F)F)cc32)CC1 | inactive
18 | CCCCCOC(=O)CCCC | inactive
19 | Cc1cc(=O)oc2cc(N(C)C)ccc12 | inactive
20 | CCC(N)(CO)CO | inactive

Row | Compound | Potency
21 | CN(C/C=C/C#CC(C)(C)C)Cc1cccc2ccccc12 | inactive
22 | Oc1ccc2cc(SSc3ccc4cc(O)ccc4c3)ccc2c1 | inactive
23 | O=C(N/N=C/c1ccccc1O)c1ccncc1 | inactive
24 | COC(=O)C1=C(C)NC(C)=C(C(=O)OCC(C)C)C1c1ccccc1[N+](=O)[O-] (stereo not given) | inactive
25 | O=C(Nc1cccc(C(F)(F)F)c1)c1cc(Br)cc(Br)c1O | inactive
26 | CCCC1O[C@@H]2C[C@H]3[C@@H]4CCC5=CC(=O)C=C[C@]5(C)[C@H]4[C@@H](O)C[C@]3(C)[C@]2(C(=O)CO)O1 (stereo not given in full) | inactive
27 | O=C(NO)C1(NS(=O)(=O)c2ccc(Oc3ccc(F)cc3)cc2)CCOCC1 | inactive
28 | CC[C@@]1(O)C(=O)OCc2c1cc1n(c2=O)Cc2c-1nc1ccccc1c2/C=N/OC(C)(C)C | inactive
29 | C[C@@H]1C[C@H]2[C@@H]3CCC4=CC(=O)C=C[C@]4(C)[C@@]3(Cl)[C@@H](O)C[C@]2(C)[C@@]1(OC(=O)c1ccco1)C(=O)CCl | inactive
30 | CN1CCN(CCC(=O)N2c3ccccc3Sc3ccc(C(F)(F)F)cc32)CC1 | inactive
31 | Cc1cccc(CN2CCN(C(c3ccccc3)c3ccc(Cl)cc3)CC2)c1 (stereo not given) | inactive
32 | O=CC=C(c1ccccc1)c1ccccc1 | inactive
33 | C=CC(=O)OCCn1c(=O)n(CCOC(=O)C=C)c(=O)n(CCOC(=O)C=C)c1=O | inactive
34 | Nc1ccccc1O | inactive
35 | O=C(Oc1cccc2cccnc12)c1ccccc1 | inactive
36 | N#CC1(c2ccc(F)cc2)CCC(=O)CC1 | inactive
37 | CCCCC(CC)CN=C(N)NC(N)=NCCCCCCN=C(N)NC(N)=NCC(CC)CCCC (stereo not given) | inactive
38 | CCN(C(=O)N(CC)c1ccccc1)c1ccccc1 | inactive
39 | OC1(c2ccc(Cl)c(C(F)(F)F)c2)CCN(CCCC(c2ccc(F)cc2)c2ccc(F)cc2)CC1 | inactive
40 | CCN(CC)CCCC(C)Nc1c2ccc(Cl)cc2nc2ccc(OC)cc12 (stereo not given) | inactive
